Results filed as inconclusive are left out. Activity calls are given as the source filed them. Calls come from the whole dose curve; as a rule, active = well fitted curve in the direction sought with a large enough effect; inconclusive = small, poorly fitted or top-dose-only effect, or another doubt; inactive = no such curve, though single readings can be large; an effect the other way counts as inactive or inconclusive.
Key:
[1] = Cell Viability - LYMP1-002 - Assay at 16 hr (AID 948)
How it was run: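 Seed 2500 LYMP1-002 cells per well in complete medium and hold 5 hr at 37 C. Add compound across a concentration series and incubate 16 hr at 37 C. Add CellTiter-Glo, wait 30 min at room temperature, read luminescence.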

[2] = MultiTox-Fluor Cytotoxicity Assay - LYMP1-002 - Live Cells (AID 955)
How it was run: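 Read-out is live-cell protease activity (cell-permeant GF-AFC substrate, fluorescence Ex/Em=405/510), where a decrease indicates acute toxicity. Human lymphoblastoid cells were treated 16 hours at 37 C in a concentration series, and AC50 values came from standard Hill modelling.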

[3] = MultiTox-Fluor Cytotoxicity Assay - LYMP1-002 - Dead Cells (AID 960); note: nearly all actives have a fitted effect of over 60% in size
How it was run: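 LYMP1-002 cells 2500/well; 5 hr 37 C pre-incubation; compound 16 hr 37 C; MultiTox-Fluor reagent 60 min RT; dead-cell fluor Ex/Em 485/520. Norm. to DMSO (0%) vs 15 uM tetraoctylammonium bromide (100%); Hill AC50.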

[4] = MultiTox-Fluor Cytotoxicity Assay - LYMP1-003 - Dead Cells (AID 961); note: nearly all actives have a fitted effect of over 70% in size
How it was run: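 LYMP1-003 human lymphoblastoid cells (2500/well) exposed to compound 16 h at 37 C in complete medium; dead-cell protease read with bis-AAF-R110 fluorescence (Ex/Em 485/520) after 60 min at room temperature. Normalized to DMSO and 15 uM tetraoctylammonium bromide; AC50 from Hill fit.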

[5] = MultiTox-Fluor Cytotoxicity Assay - LYMP1-003 - Live Cells (AID 962);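 note: cytotoxic hits lower the live-cell protease signal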
How it was run: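 qHTS, 1536-well; 2500 cells/well LYMP1-003; 5 hr 37 C settle; cpd 16 hr 37 C; MultiTox-Fluor reagent 60 min RT; live-cell protease fluor. 405/510; Hill-fit AC50; tetraoctylammonium bromide pos. ctrl.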

[6] = Cell Viability - LYMP1-003 - Assay at 24 hr (AID 963)
How it was run: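 Cells seeded at 2500/well, 5 hr at 37 C; compounds added; 24 hr at 37 C; CellTiter-Glo added, 30 min room temperature; luminescence read. Decrease in ATP taken as cytotoxicity, AC50 from Hill modelling.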

[7] = Cell Viability - LYMP1-003 - Assay at 40 hr (AID 964); note: series mostly up to about 92 µM; nearly all actives have a fitted effect of over 60% in size
How it was run: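 Cells were seeded at 2500 per well and incubated 5 hr at 37 C. Compounds were added across a concentration series and left 40 hr at 37 C. CellTiter-Glo was added for 30 min at room temperature before luminescence reading.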

[8] = Cell Viability - LYMP2-004 (AID 966); note: nearly all actives have a fitted effect of over 65% in size
How it was run: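 Cells seeded 2500/well, rested 5 hr at 37 C, dosed across a concentration series, incubated 24 hr at 37 C, then CellTiter-Glo added for 30 min at room temperature and luminescence read. Hill fitting gave AC50.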

[9] = Cell Viability - LYMP2-005 (AID 967); note: series mostly up to about 92 µM
How it was run: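 Acute cytotoxicity is scored as a concentration-dependent drop in intracellular ATP in human lymphoblastoid LYMP2-005 cells after 24 h compound treatment. ATP is quantified by luciferase luminescence, and AC50 is derived by Hill-equation modelling.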

[10] = Cell Viability - LYMP2-009 (AID 968); note: series mostly up to about 92 µM; nearly all actives have a fitted effect of over 55% in size
[11] = Cell Viability - LYMP2-011 (AID 969); note: nearly all actives have a fitted effect of over 60% in size
How it was run: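 2500 cells/well, 5 hr 37 C; compound added, 24 hr 37 C; CellTiter-Glo 30 min RT; luminescence. qHTS concentration-response, Hill-equation AC50. Tetraoctylammonium bromide positive control.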

[12] = Cell Viability - LYMP2-013 (AID 970); note: series mostly up to about 92 µM; nearly all actives have a fitted effect of over 55% in size
How it was run: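 qHTS; 2500 lymphoblastoid cells/well; 5 hr 37 C settle; cpd 24 hr 37 C; CellTiter-Glo, 30 min RT; luminescence. AC50 = Hill fit.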

[13] = Cell Viability - LYMP2-015 (AID 971); note: nearly all actives have a fitted effect of over 55% in size
How it was run: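 Luminescent ATP read-out (CellTiter-Glo) served as the viability measure after lymphoblastoid cells were exposed to compounds for 24 hours at 37 C. Concentration-response data were fitted with the Hill equation to give AC50.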

[14] = Cell Viability - LYMP2-017 (AID 972); note: series mostly up to about 92 µM; nearly all actives have a fitted effect of over 55% in size
How it was run: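 2500 cells/well, 5 h 37 C; cpd 24 h 37 C in complete medium; CellTiter-Glo, 30 min RT; luminescence (ATP). AC50 via Hill fit, qHTS.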

[15] = Cell Viability - LYMP2-019 (AID 973); note: nearly all actives have a fitted effect of over 55% in size
How it was run: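 Luminescent ATP read-out (CellTiter-Glo, 30 min room temperature) served as the viability measure after 24 hr treatment of lymphoblastoid cells at 37 C. Concentration-response data were fitted to the Hill equation for AC50.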

[16] = Cell Viability - LYMP2-021 (AID 974)
How it was run: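 Plate 2500 lymphoblastoid cells per well and incubate 5 hr at 37 C. Add compounds over a concentration range and incubate 24 hr at 37 C. Add CellTiter-Glo, wait 30 min at room temperature, read luminescence.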

[17] = Cell Viability - LYMP2-023 (AID 975)
How it was run: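 2500 cells/well, 5 hr 37 C; cpd 24 hr 37 C; CellTiter-Glo, 30 min RT; luminescence. qHTS conc-response, Hill fit -> AC50. Pos ctrl tetraoctylammonium bromide.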

[18] = Cell Viability - LYMP2-025 (AID 976); note: series mostly up to about 92 µM
How it was run: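 Seed 2500 LYMP2-025 cells/well; 5 hr at 37 C; add compound; 24 hr at 37 C; add CellTiter-Glo; 30 min RT; read luminescence. AC50 from Hill-modelled concentration-response.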

[19] = Cell Viability - LYMP2-002 (AID 977); note: series mostly up to about 92 µM
How it was run: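 Luminescent ATP readout (CellTiter-Glo, 30 min room temperature) after 24 h compound exposure at 37 C of a human lymphoblastoid line, 2500 cells/well. AC50 values derived by standard Hill fitting of qHTS concentration-response data.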

[20] = Cell Viability - LYMP2-006 (AID 978); note: series mostly up to about 92 µM; nearly all actives have a fitted effect of over 60% in size
How it was run: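 Cells are seeded at 2500 per well and rested 5 hr at 37 C. Compounds are added across a concentration series for 24 hr at 37 C, after which ATP is quantified by luciferase luminescence.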

Measured: outcome

COS(C)(=O)=O
inactive: [1] | [2] | [3] | [4] | [5] | [6] | [7] | [8] | [9] | [10] | [11] | [12] | [13] | [14] | [15] | [16] | [17] | [18] | [19] | [20]

C=CC(C)(O)CCC=C(C)C (stereo not given)
inactive: [1] | [2] | [3] | [4] | [5] | [6] | [7] | [8] | [9] | [10] | [11] | [12] | [13] | [14] | [15] | [16] | [17] | [18] | [19] | [20]

C=C(C)[C@H]1CC=C(C)C(=O)C1
inactive: [1] | [2] | [3] | [4] | [5] | [6] | [7] | [8] | [9] | [10] | [11] | [12] | [13] | [14] | [15] | [16] | [17] | [18] | [19] | [20]

CC1=CC(=O)CC(C)(C)C1(O)/C=C/C(C)=C\C(=O)O (stereo not given)
inactive: [1] | [2] | [3] | [4] | [5] | [6] | [7] | [8] | [9] | [10] | [11] | [12] | [13] | [14] | [15] | [16] | [17] | [18] | [19] | [20]

Cc1occc(=O)c1O
inactive: [1] | [2] | [3] | [4] | [5] | [6] | [7] | [8] | [9] | [10] | [11] | [12] | [13] | [14] | [15] | [16] | [17] | [18] | [19] | [20]

Source: PubChem BioAssay (NCATS)
